# Experimental data from PubChem BioAssay.
# The list shows a part of the results. The source made the active and inactive calls.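 The calls were made as follows, unless noted: active = membrane potential signal drops by more than 5 SD from the mean control signal, in both duplicate plates; inactive = the rest.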
# Key:
# [1] = parental HEK293 membrane potential modulation, confirmation, counter-screen for TRPC6 modulator project, cell-based (AID 488924;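 active = membrane potential signal moves up or down beyond 5 SD from buffer-only wells, on both duplicate plates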); details: parental HEK293, membrane potential dye fluorescence; at 10 µM
# [2] = modulation of acetylcholine-evoked membrane potential, parental HEK293, confirmation, counter-screen for TRPC6 modulator project, cell-based, second counter-screen, membrane potential dye (AID 488926); details: parental HEK293, membrane potential dye fluorescence, at 10 µM, after compound, maximal acetylcholine stimulation; active compounds read high;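 as to inhibition: plate controls were acetylcholine ECmax control wells for no effect and buffer only wells for full effect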
# [3] = system: Transient receptor potential cation channel subfamily C member 4 (mouse); assay: TRPC4 modulation by TRPC6 hit compounds, confirmation, selectivity assay for TRPC6 modulator project, cell-based, HEK293 TRPC4/mu-opioid, membrane potential dye, mouse (AID 488927;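 active = membrane potential signal moved up or down beyond 5 SD of buffer control wells, in both duplicate plates, actives on both sides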;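 as to percent change from control (negative = decrease, positive = increase): plate controls were assay buffer wells for no effect and DAMGO maximal-effect wells for full effect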); details: membrane potential fluorescence, at 10 µM
# [4] = system: TRPC4 (transient receptor potential cation channel C4), mouse; assay: TRPC4 inhibition by TRPC6 hit compounds, confirmation, selectivity assay for TRPC6 modulator project, cell-based, second screen, HEK293 TRPC4/mu-opioid, membrane potential dye (AID 488928;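 active = drop in membrane potential signal beyond 5 SD of the control wells in both duplicate plates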;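 also: TRPC4 counter screen for TRPC6 hits run under conditions tuned for TRPC6 not TRPC4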); details: membrane potential dye fluorescence, at 10 µM, stimulated with maximal-effect DAMGO; active compounds read high
# [5] = target: Short transient receptor potential channel 6 (Mus musculus) (UniProt Q61143); assay: mouse TRPC6 channel inhibitors, confirmation, HEK293 cells, membrane potential dye, duplicate (AID 488960;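 active = fluorescence ratio falls more than 5 SD below the full-stimulation control mean, in both duplicate runs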;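 as to inhibition: integrated fluorescence ratio of peak minus minimum over baseline after agonist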); details: ACh-evoked depolarization, at 10 µM; active compounds read high
# [6] = target: Short transient receptor potential channel 6 (Mus musculus) (UniProt Q61143); assay: mouse TRPC6 channel activators, confirmation, HEK293 cells, membrane potential dye, duplicate (AID 488961;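 active = ratio signal rise beyond 5 SD above unstimulated control wells' mean, seen in both duplicate runs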;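 as to activation: plate controls were buffer EC0 wells for no effect and acetylcholine ECmax response for full effect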); details: HEK293-TRPC6 membrane potential dye fluorescence, FDSS, at 10 µM; active compounds read high
# Sequence of Short transient receptor potential channel 6 (Mus musculus) (Q61143 whole entry, looked up): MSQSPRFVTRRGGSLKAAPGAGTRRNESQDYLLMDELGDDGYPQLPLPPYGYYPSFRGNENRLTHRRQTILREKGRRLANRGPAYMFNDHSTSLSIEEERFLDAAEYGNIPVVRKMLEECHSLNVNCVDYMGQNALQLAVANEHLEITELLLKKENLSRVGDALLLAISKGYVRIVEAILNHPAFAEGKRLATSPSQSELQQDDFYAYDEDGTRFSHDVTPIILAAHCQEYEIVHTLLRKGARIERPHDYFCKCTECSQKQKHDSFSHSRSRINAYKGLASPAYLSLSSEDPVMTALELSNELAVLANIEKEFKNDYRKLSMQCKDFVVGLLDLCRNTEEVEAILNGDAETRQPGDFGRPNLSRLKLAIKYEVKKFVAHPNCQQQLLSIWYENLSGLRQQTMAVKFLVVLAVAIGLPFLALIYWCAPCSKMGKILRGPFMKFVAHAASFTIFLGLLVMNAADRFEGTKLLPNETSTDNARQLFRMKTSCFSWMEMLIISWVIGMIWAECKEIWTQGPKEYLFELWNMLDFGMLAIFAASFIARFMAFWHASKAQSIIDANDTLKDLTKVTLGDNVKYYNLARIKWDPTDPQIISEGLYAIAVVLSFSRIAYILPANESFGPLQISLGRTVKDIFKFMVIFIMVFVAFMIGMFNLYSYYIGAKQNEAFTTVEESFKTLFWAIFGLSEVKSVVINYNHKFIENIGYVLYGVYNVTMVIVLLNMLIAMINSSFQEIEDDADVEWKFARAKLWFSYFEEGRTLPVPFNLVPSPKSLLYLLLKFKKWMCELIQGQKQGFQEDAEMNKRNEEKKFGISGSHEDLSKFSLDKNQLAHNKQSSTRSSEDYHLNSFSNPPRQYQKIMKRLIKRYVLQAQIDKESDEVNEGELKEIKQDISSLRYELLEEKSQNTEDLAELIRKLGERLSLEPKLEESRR
smiles,measurement,setting,value
CCC(C)NCCOCCOc1ccc(Br)cc1C (configuration not stated),membrane potential signal change,[1],94% (active)
same,outcome,[2],inactive
same,"percent change from control (negative = decrease, positive = increase)",[3],21% (active)
same,outcome,[4],inactive
same,outcome,[5],inactive
COc1cc2c(cc1OC)C(/C=C/c1ccco1)=NCC2,membrane potential signal change,[1],-362% (active)
same,inhibition,[2],83% (active)
same,"percent change from control (negative = decrease, positive = increase)",[3],-64% (active)
same,inhibition,[4],62% (active)
same,inhibition,[5],72.5% (active)
same,outcome,[6],inactive
CCCCc1nc(NCCN)c(C#N)c2c1CSC(C)(C)C2,outcome,[1],inactive
same,outcome,[2],inactive
same,outcome,[3],inactive
same,inhibition,[4],56.5% (active)
same,outcome,[5],inactive
same,outcome,[6],inactive
O=C(NC1C2CC3CC(C2)CC1C3)c1ccc(N2CCNCC2)c([N+](=O)[O-])c1 (configuration not stated),membrane potential signal change,[1],-120% (active)
same,outcome,[2],inactive
same,"percent change from control (negative = decrease, positive = increase)",[3],-22% (active)
same,inhibition,[4],70.5% (active)
same,inhibition,[5],57.5% (active)
same,outcome,[6],inactive
CCN1CCN(c2nc(Nc3cc(OC)ccc3OC)nc(Nc3cc(OC)ccc3OC)n2)CC1,outcome,[1],inactive
same,outcome,[2],inactive
same,outcome,[3],inactive
same,inhibition,[4],55.5% (active)
same,outcome,[5],inactive
same,outcome,[6],inactive
COC(=O)c1ccc(NC(=O)CSc2nnc(-c3ccncc3)n2C)cc1,membrane potential signal change,[1],292% (active)
same,outcome,[2],inactive
same,"percent change from control (negative = decrease, positive = increase)",[3],35.5% (active)
same,outcome,[4],inactive
same,outcome,[5],inactive
same,activation,[6],116% (active)
O=C(CN1CCCCCC1)NCCN1C(=O)S/C(=C\c2ccccc2Cl)C1=O,outcome,[1],inactive
same,outcome,[2],inactive
same,outcome,[3],inactive
same,inhibition,[4],36% (active)
same,outcome,[5],inactive
same,outcome,[6],inactive
CCN1CCN(c2ccc([N+](=O)[O-])cc2C(=O)c2ccc(Cl)cc2)CC1,membrane potential signal change,[1],150% (active)
same,outcome,[2],inactive
same,"percent change from control (negative = decrease, positive = increase)",[3],20.5% (active)
same,inhibition,[4],63.5% (active)
same,outcome,[5],inactive
same,outcome,[6],inactive
CCCN(CCc1ccccc1)C1CCc2c(O)cccc2C1 (configuration not stated),membrane potential signal change,[1],202% (active)
same,outcome,[2],inactive
same,"percent change from control (negative = decrease, positive = increase)",[3],45.5% (active)
same,inhibition,[4],68.5% (active)
same,outcome,[5],inactive
same,activation,[6],88.5% (active)
CC(C)(C)Nc1nc(-c2ccccn2)nc2ccccc12,membrane potential signal change,[1],-424% (active)
same,inhibition,[2],77% (active)
same,"percent change from control (negative = decrease, positive = increase)",[3],-58% (active)
same,inhibition,[4],74% (active)
same,inhibition,[5],56.5% (active)
same,outcome,[6],inactive
Cc1nc(C(=O)NCc2ccccc2)sc1C1(C)CC(c2cccnc2)=NO1 (configuration not stated),outcome,[1],inactive
same,inhibition,[2],97.5% (active)
same,outcome,[3],inactive
same,outcome,[4],inactive
same,inhibition,[5],114% (active)
N=c1n(CCc2ccccc2)c2ccccc2n1Cc1ccccc1F,membrane potential signal change,[1],129% (active)
same,outcome,[2],inactive
same,"percent change from control (negative = decrease, positive = increase)",[3],20.5% (active)
same,inhibition,[4],90.5% (active)
same,inhibition,[5],66.5% (active)
OCCC1CN(Cc2ccc3nsnc3c2)CCN1C1CCCCC1 (configuration not stated),membrane potential signal change,[1],109% (active)
same,outcome,[2],inactive
same,"percent change from control (negative = decrease, positive = increase)",[3],18% (active)
same,inhibition,[4],37% (active)
same,outcome,[5],inactive
COc1ccccc1C(CNC(=O)c1cccc(NS(=O)(=O)c2ccc(Br)cc2)c1)N(C)C (configuration not stated),outcome,[1],inactive
same,outcome,[2],inactive
same,outcome,[3],inactive
same,inhibition,[4],32.5% (active)
same,inhibition,[5],44% (active)
same,outcome,[6],inactive
Clc1ccc(-n2nnnc2-c2cnc(-c3ccccn3)nc2-c2cccs2)cc1,membrane potential signal change,[1],133% (active)
same,outcome,[2],inactive
same,"percent change from control (negative = decrease, positive = increase)",[3],19.5% (active)
same,outcome,[4],inactive
same,outcome,[5],inactive
CCN(CC)CCNc1nc(-c2ccc(OC(F)F)cc2)c(C)s1,outcome,[1],inactive
same,outcome,[2],inactive
same,outcome,[3],inactive
same,inhibition,[4],50.5% (active)
same,outcome,[5],inactive
same,outcome,[6],inactive
O=C1c2ccccc2C(=O)c2c1cccc2N1CCN(CCO)CC1,membrane potential signal change,[1],-367% (active)
same,inhibition,[2],64% (active)
same,"percent change from control (negative = decrease, positive = increase)",[3],-80.5% (active)
same,inhibition,[4],60% (active)
same,inhibition,[5],78.5% (active)
same,outcome,[6],inactive
COc1ccc(Cl)cc1NC(=O)CCS(=O)(=O)c1cc2c(cc1C)NC(=O)CO2,outcome,[1],inactive
same,outcome,[2],inactive
same,"percent change from control (negative = decrease, positive = increase)",[3],-9.5% (active)
same,outcome,[4],inactive
same,outcome,[5],inactive
same,outcome,[6],inactive
Nc1ccc(C(=O)N2CCN(S(=O)(=O)c3ccc(Cl)cc3)CC2)cc1[N+](=O)[O-],outcome,[1],inactive
same,outcome,[2],inactive
same,outcome,[3],inactive
same,outcome,[4],inactive
same,inhibition,[5],72.5% (active)
Cc1nn(Cc2ccc(C(=O)N3N=C(C(F)F)CC3(O)C(F)F)cc2)c(C)c1[N+](=O)[O-] (configuration not stated),outcome,[1],inactive
same,outcome,[2],inactive
same,"percent change from control (negative = decrease, positive = increase)",[3],-17.5% (active)
same,outcome,[4],inactive
same,outcome,[5],inactive
same,outcome,[6],inactive
CN1CCN(C(=O)N2c3ccccc3CCc3ccccc32)CC1,outcome,[1],inactive
same,outcome,[2],inactive
same,"percent change from control (negative = decrease, positive = increase)",[3],14.5% (active)
same,outcome,[4],inactive
same,outcome,[5],inactive
O=C(C1CCN(S(=O)(=O)Cc2ccccc2)CC1)N1CCCc2ccccc21,membrane potential signal change,[1],90% (active)
same,outcome,[2],inactive
same,"percent change from control (negative = decrease, positive = increase)",[3],8.5% (active)
same,outcome,[4],inactive
same,outcome,[5],inactive
same,outcome,[6],inactive
Cc1ccccc1NC(=O)CNc1ccccc1N1CCCCC1,outcome,[1],inactive
same,outcome,[2],inactive
same,outcome,[3],inactive
same,inhibition,[4],52.5% (active)
same,outcome,[5],inactive
same,outcome,[6],inactive
CC(=O)c1cc(NC(=O)c2ccccc2)c(=O)oc1/C=C/N(C)C,membrane potential signal change,[1],868% (active)
same,inhibition,[2],196% (active)
same,"percent change from control (negative = decrease, positive = increase)",[3],43% (active)
same,inhibition,[4],35.5% (active)
same,outcome,[5],inactive
same,outcome,[6],inactive
